Measurements: PubChem BioAssay (NCI)
About 83,000 compounds went through this panel and 20% of them were active in at least one assay; those are over-represented in the sample as a whole.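 Interpretation: 100, growth as untreated; towards 0, rising growth inhibition; 0, no net growth; 0 to -100, cell death. Compounds scoring below 10 were considered active.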 Activity calls are given as the source filed them.

System: NCI-H23 lung
Experiment: NCI-60 one-dose screen, 48 h (100 = growth as untreated, 0 = no growth, -100 = all killed)
Details: 10 µM

Row | SMILES | growth
1 | O=[N+]([O-])C1CC2C=CC1C2 (stereo not drawn) | 100% (inactive)
2 | COc1ccc(C2CC(c3ccc(-c4ccccc4)cc3)=NN2c2ccc(S(N)(=O)=O)cc2)cc1 (stereo not drawn) | 80.9% (inactive)
3 | O=C(Nc1cccc(F)c1)Nc1cccc(Cl)c1 | 89.8% (inactive)
4 | COc1cc(/C=C2\C(=O)Nc3cc(C)c(O)cc32)cc(OC)c1OC | 65.2% (inactive)
5 | COC(=O)c1ccc(Cn2ccc(=O)[nH]c2=O)cc1 | 105% (inactive)
6 | Nc1nc2c(ncn2C2OC3COP(=O)(O)OC4C(COP(=O)(O)OC2C3O)OC(n2cnc3c(N)ncnc32)C4O)c(=O)[nH]1 (stereo not drawn) | 106% (inactive)
7 | COc1cccc(C(=O)NNc2nc(N3CCN(C4CCCCC4)CC3)nc(N3CCN(C(c4ccccc4)c4ccccc4)CC3)n2)c1 | 41.5% (inactive)
8 | O=C(CCCC(=O)N/N=C/c1cc(Cl)ccc1O)N/N=C\c1cc(Cl)ccc1O | 38.4% (inactive)
9 | COc1ccc2nc(/C=C/c3ccc(N(C)C)cc3)sc2c1 | 89.5% (inactive)
10 | O=c1cc(CSc2nnc(-c3ccccc3)n2-c2ccc(F)cc2)c2ccc3ccccc3c2o1 | 83.6% (inactive)
11 | O=C(O)CCCCSCCCCC(=O)O | 103% (inactive)
12 | C#C[C@]1(O)CC[C@H]2[C@@H]3CC[C@H]4CC(F)(F)CC[C@]4(C)[C@H]3CC[C@@]21C | 95.5% (inactive)
13 | O=C(OCC1OC(n2cc(C(F)(F)F)c(=O)[nH]c2=O)CC1OC(=O)c1ccc([N+](=O)[O-])cc1)c1ccc([N+](=O)[O-])cc1 (stereo not drawn) | 90.9% (inactive)
14 | COC(=O)c1cnc2c(c1)Oc1ccc(Cl)cc1-c1cc(C)nn1-2 | 74.5% (inactive)
15 | Cn1cnc([N+](=O)[O-])c1/C=C1\Oc2ccc(Cl)cc2C1=O | 93.9% (inactive)
16 | CCOC(=S)Sc1ccc([N+](=O)[O-])cc1[N+](=O)[O-] | 97.3% (inactive)
17 | NC(N)=NS(=O)(=O)c1ccc(Nc2ccc3nnc(-c4ccncc4)n3n2)cc1 | 102% (inactive)
18 | N#C/C(=C\N1C(=O)/C(=C/c2cccc([N+](=O)[O-])c2)SC1=S)c1nc2ccccc2s1 | 68.9% (inactive)
19 | CC(=O)Nc1ccc(Sc2ccc(NC(C)=O)cc2)cc1 | 94.1% (inactive)

Row | SMILES | growth
20 | O=C(CCl)N1c2ccccc2Sc2ccc3ccccc3c21 | -76.5% (active)
21 | Cc1ccc(Cl)cc1Nc1nc(C(F)(F)F)ccc1C(=O)N/N=C/c1c(Cl)cccc1Cl | 6.65% (active)
22 | COc1ccc(C2C=C(c3ccc(Cl)c(Cl)c3)N=C3SC(C)=CN32)cc1OC (stereo not drawn) | 64% (inactive)
23 | CCn1nc(-c2ccccn2)c2cccnc2c1=S | 36.8% (inactive)
24 | C=C[C@]1(C)C=C2C(=O)[C@@]3(O)OC(=O)[C@@]4(CCCC(C)(C)[C@H]34)[C@@]2(O)CC1 | -60.6% (active)
25 | CCN(CC)CCCOC(=O)Nc1ccccc1Cl | 108% (inactive)
26 | O=S(=O)(NC1c2ccccc2Oc2ccccc21)c1cc(Cl)ccc1Cl | 97.6% (inactive)
27 | N#Cc1ccc(-n2cnc(NC(=O)[C@H]3CCN(C#N)C3)c2)cc1 | 19.8% (inactive)
28 | CC(=O)n1nc(C(=O)OC(C)(C)C)c2cc(F)c(F)cc21 | 101% (inactive)
29 | O=C1CC[C@@H](C(=O)N[C@H]2CSSC[C@@H](C(=O)NCCc3ccccc3)NC(=O)[C@H](Cc3ccccc3)NC(=O)[C@@H]3CCCN3C(=O)[C@@H]3CCCN3C2=O)N1 | 92.7% (inactive)
30 | CCc1c(C(=O)NCc2c(O)ccc3cccc(O)c23)[nH]c(C)c1C(C)=O | 23.4% (inactive)
31 | CS(=O)(=O)Nc1ccc(OCc2nnc(-c3ccc(Cl)cc3)o2)c(F)c1 | 93.6% (inactive)
32 | COc1ccc(-c2nc(-c3nc4ccc(OC)cc4[nH]3)c3ccccn23)cc1 | 90.5% (inactive)
33 | CC(C)c1ncc(CO)n1Cc1c(Cl)cccc1Cl | 110% (inactive)
34 | NC1CCC(Nc2nc(NCc3ccc(-c4ccco4)nc3)c3ncn(C4CCCC4)c3n2)CC1 (stereo not drawn) | -18.1% (active)
35 | c1ccc(C2CCCCC2)c(OCCCCCN2CCNCC2)c1 | 71.2% (inactive)
36 | N#Cc1c(-c2ccccc2)nc(SCC(=O)N2CCOCC2)[nH]c1=O | 104% (inactive)
37 | Cc1cn(C(=O)/C(Cl)=C(/Cl)C(=O)O)c2ccccc12 | 96.7% (inactive)
38 | C=CCNCCCN1C(=O)c2ccc3c4c(ccc(c24)C1=O)C(=O)N(CCCNCC=C)C3=O | -55.6% (active)
